Shown are actives, neighbours in structure and some others; about 2.7% of the full set was active somewhere.
PREPL inhibitor: human PREPL enzyme inhibition; 320,000 compounds, 0.68% hits; recombinant PREPL, fluorescence polarization activity-based probe; inhibition, % at 5.96 µM; Q4J6C6; AID 2751; in the data active = inhibition above about 43%;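 also: 0% = enzyme with DMSO and 100% = wells lacking enzyme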
ANO1 activ: activators or potentiators of mouse TMEM16A chloride channel; Q8BHY3; HEK293 TMEM16A/YFP-H148Q/I152L, iodide quench fluorescence; stronger effect = lower value; B-score at 10 µM; 340,000 compounds, 0.3% hits; AID 623877;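 active = fluorescence-ratio B-score plate-corrected deviation score at least 3 library SD below zero, with starting fluorescence score within 5 deviations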;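 also: channel opened by trigger with iodide after compound preincubation; score built on the fluorescence ratio of max minus min over baseline; more negative score means more quench and so TMEM16A activation or potentiation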
Target sequence (Q8BHY3 whole entry, looked up): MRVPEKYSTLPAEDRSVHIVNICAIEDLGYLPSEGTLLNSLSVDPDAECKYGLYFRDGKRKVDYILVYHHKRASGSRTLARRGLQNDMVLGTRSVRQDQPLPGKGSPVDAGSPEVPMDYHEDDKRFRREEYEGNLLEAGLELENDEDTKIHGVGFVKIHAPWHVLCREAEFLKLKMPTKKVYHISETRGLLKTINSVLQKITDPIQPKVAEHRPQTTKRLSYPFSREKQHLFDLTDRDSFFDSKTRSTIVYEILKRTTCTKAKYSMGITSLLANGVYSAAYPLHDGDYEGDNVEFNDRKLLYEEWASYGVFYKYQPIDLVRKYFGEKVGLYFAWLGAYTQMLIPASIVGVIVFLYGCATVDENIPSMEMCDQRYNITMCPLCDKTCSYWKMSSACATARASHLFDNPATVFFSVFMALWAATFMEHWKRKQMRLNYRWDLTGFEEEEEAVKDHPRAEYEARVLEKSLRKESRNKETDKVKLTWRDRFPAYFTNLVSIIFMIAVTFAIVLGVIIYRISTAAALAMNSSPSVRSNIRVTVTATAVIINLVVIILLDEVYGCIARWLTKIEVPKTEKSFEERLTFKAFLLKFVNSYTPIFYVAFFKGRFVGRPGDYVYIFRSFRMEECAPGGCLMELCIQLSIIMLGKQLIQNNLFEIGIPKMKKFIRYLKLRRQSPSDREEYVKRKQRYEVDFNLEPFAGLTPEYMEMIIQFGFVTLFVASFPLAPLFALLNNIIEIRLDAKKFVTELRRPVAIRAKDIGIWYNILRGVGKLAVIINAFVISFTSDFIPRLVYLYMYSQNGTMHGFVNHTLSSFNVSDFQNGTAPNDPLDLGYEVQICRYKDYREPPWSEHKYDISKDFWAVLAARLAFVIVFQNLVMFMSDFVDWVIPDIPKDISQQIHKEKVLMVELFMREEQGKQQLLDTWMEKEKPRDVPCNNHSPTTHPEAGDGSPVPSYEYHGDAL
PP5 primary: blocks human protein phosphatase 5 activity; purified PP5c, OMFP substrate fluorescence; P53041; AID 1987; inhibition, % at 6.7 µM; 320,000 compounds, 0.18% hits;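 active = inhibition above the campaign's mean inhibition across all tested compounds plus 3 SD, cut at about 9.5% in these data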;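 also: 0% = DMSO only and 100% = 100 µM cantharidin control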
ANO1 block: blocks the mouse calcium-activated chloride channel TMEM16A. Q8BHY3. HEK293 TMEM16A/YFP iodide influx fluorescence, ionomycin. normalized B-score (activity score, 25-100; higher = stronger inhibition) at 10 µM. 310,000 compounds, 1.2% hits;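 active = ratio plate-corrected score three or more library SD toward inhibition, starting fluorescence score within five deviations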;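 also: score derived from kinetic fluorescence span divided by baseline fluorescence per well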
DNA FID counter: fluorescent intercalator displacement, NS3 helicase counter-screen; DNA fluorescent intercalator displacement, fluorescence; inhibition, % at 7.9 µM; 290,000 compounds, 0.17% hits; AID 1845; in the data active = inhibition above about 37%;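 also: 0% = vehicle and 100% = reference compound; higher means more ethidium bromide displaced from hairpin DNA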
PP1 inh: counter-screen for PP5 inhibitors: inhibitors of human PP1-alpha. P62136. AID 2235. 320,000 compounds, 0.9% hits. inhibition, % at 6.7 µM. purified PP1alpha, OMFP fluorescence;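 active = inhibition above the mean inhibition of all tested compounds plus 3 SD, computed separately for each screening campaign, cut at about 15% in these data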
PP1 inh confirm: confirmation of human PP1 phosphatase inhibitors; AID 2358; 1,900 compounds, 52% hits; purified PP1alpha, OMFP substrate fluorescence; shares compounds with PP1 inh; inhibition, % at 6.7 µM;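 active = mean PP1 inhibition above a set limit taken from the earlier primary screen, cut at about 15% in these data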
PP5 counter: PP5 phosphatase inhibition, counter-screen for PP1 inhibitors; shares compounds with PP1 inh; purified PP5c, OMFP fluorescence; inhibition, % at 6.7 µM; 1,900 compounds, 4% hits;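 active = mean PP5 inhibition over triplicate wells above about 9.5% taken from the earlier PP1 screen, limit read from the data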
Numbers without * were called inactive; i = inactive; · = no result shown.

SMILES	PREPL inhibitor	ANO1 activ	PP5 primary	ANO1 block	DNA FID counter	PP1 inh	PP1 inh confirm	PP5 counter
Cn1c(SCC(=O)c2ccc3c(c2)Cc2ccccc2-3)nnc1-c1ccccc1	-5	i	3	i	-4	26*	32*	-1
COCCNC(=O)CN(CCc1ccccc1)S(=O)(=O)c1ccc(Br)cc1	-10	i	3	i	-26	33*	-1	-1
Cc1cc(Cl)ccc1OCCCC(=O)N1CCN(S(=O)(=O)c2ccccc2)CC1	-8	i	2	i	·	3	·	·
CCOC(=O)c1cc(-c2ccccc2)sc1NC(=O)C(C)N1C(=O)NC(C)(c2ccc(Cl)cc2)C1=O (stereo not drawn)	-7	i	4	i	-5	22*	11	1
O=C(O)Cc1sc(Nc2ccccc2)nc1-c1ccc(Cl)cc1	28	i	0	i	5	0	·	·
Nc1ccc(S(=O)(=O)Nc2nccc(/C=C/c3ccc(Cl)cc3Cl)n2)cc1	-14	i	-3	i	-3	19*	21*	-5
O=[N+]([O-])c1cc(CN2CCN(c3ccccc3)CC2)c(O)c2ncccc12	8	i	3	i	3	19*	29*	1
c1ccc(-c2ccc(C3=Nn4c(nnc4-c4cc(-c5ccccc5)n[nH]4)SC3)cc2)cc1	-40	i	3	i	-1	30*	33*	3
COCC(=O)Nc1ncc(S(=O)(=O)c2ccc([N+](=O)[O-])cc2)s1	-5	i	2	i	2	-2	·	·
COCCCN1CN(S(=O)(=O)c2cccs2)c2nc3ccccc3nc21	-11	i	0	i	-4	-3	·	·
O=C(COc1ccc([N+](=O)[O-])cc1)Nc1nc(-c2ccccn2)cs1	12	i	1	i	·	41*	37*	0
COc1ccc(-c2csc3ncn(CC(=O)N4CCOCC4)c(=O)c23)cc1	15	i	1	i	-5	6	·	·
Cc1ccccc1Oc1nc(-c2ccccn2)nc2ccccc12	5	i	3	i	-9	20*	16*	0
CCN1CCN(S(=O)(=O)c2ccc(Cl)c(C(=O)N(C)Cc3ccc(C(C)(C)C)cc3)c2)CC1	·	i	·	·	·	·	·	·
CCOC(=O)c1[nH]c2ccccc2c1CCCN1C(=O)c2ccccc2C1=O	4	i	4	i	-9	32*	25*	1
Cc1cccc(NC(=O)C2=C(O)c3ccccc3N(C)S2(=O)=O)c1	-6	i	0	i	9	-1	·	·
Cc1nc(NCC(c2ccccc2)N(C)C)c2c(C)c(C)sc2n1 (stereo not drawn)	8	i	-1	i	9	2	·	·
COc1ccc(C(=O)Nc2ccc(Cl)cc2C(=O)N2CCCC(C)C2)cc1 (stereo not drawn)	-2	i	-1	i	-18	60*	-1	-1
Cc1ccccc1/C=C/c1nc2ccccc2c(=O)[nH]1	-10	i	0	i	-6	20*	18*	-2
O=C(O)C1C2CCC(O2)C1C(=O)NCc1ccncc1 (stereo not drawn)	8	i	37*	i	-3	20*	15*	26*
COc1cc(NC(=O)Cc2c(C(=O)O)[nH]c3ccccc23)cc(OC)c1OC	5	i	0	i	-27	18*	2	-1
O=c1/c(=C\c2cc([N+](=O)[O-])cc([N+](=O)[O-])c2O)sc2nc3ccccc3n12	8	i	0	i	-15	18*	26*	3
CN(CC(=O)Nc1ccccc1Cl)C(=O)c1cccc(S(=O)(=O)N2CCN(c3ccccc3)CC2)c1	·	i	·	·	·	·	·	·
O=c1oc2ccccc2c2oc3cc(O)c(O)cc3c12	26	i	4	i	3	0	·	·
Cc1cc(C(=O)Nc2ccccc2)oc(=O)c1	0	i	0	i	0	-6	·	·
CCN(CC)CCCN1C=C2C(=O)C(C)(OC(=O)CCC(=O)OC)C(=O)C=C2C=C1C1CC1 (stereo not drawn)	8	i	8	i	·	-1	·	·
CC(=O)Nc1ccccc1NC(=O)C/C(C)=N/NC(=O)C(=O)N1CCCCC1	3	i	1	i	-9	0	·	·
